Compound activity as filed in PubChem.
Compounds with a hit are over-represented: about 11% of the library has one in this group of screens.
HP1b binding inh – blocks HP1-beta chromodomain binding to methylated histone tails; P83916; AlphaScreen HP1-beta / biotin-H3K9me3 peptide binding; Potency, µM (doses to about 114 µM), for the others: top-dose activity change, negative = inhibition, usual class: inhibitors; hit rate 0.56% among 390,000; further: potency means the concentration at half of the fitted maximal effect; nearly all actives have a fitted effect of over 70% in size
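HP1-beta protein (50 nM final) preincubated 30 min at room temperature with biotinylated H3(1-18)K9me3 peptide (50 nM) in PBS pH 7.4, 0.01% Tween-20, then compound added for 30 min. AlphaScreen streptavidin donor/nickel chelate acceptor beads (10 ug/mL final), 30 min dark, luminescence read.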
L3MBTL1 block – L3MBTL1 (human) inhibition | Q9Y468 | AlphaScreen L3MBTL1–H3K9me1 peptide binding | Potency, µM (series often up to 57.1 µM), for the others: at the top dose activity, negative = inhibition, usual class: inhibitors | hit rate 0.66% among 230,000 | AID 485360; further: potency means the concentration at half of the fitted maximal effect; on the % scale 0 is the no-effect control and ±100 the full control effect; nearly all actives have a fitted effect of over 60% in size
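Displacement of a biotinylated histone H3(1-15) peptide monomethylated at Lys9 (75 nM) from L3MBTL1 (50 nM) was measured by AlphaScreen after a 30 min room-temperature compound incubation; cefsulodin titration served as intraplate control.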
G9a block – G9a (human) methyltransferase inhibition; Potency, µM (doses to about 102 µM), without a hit: at the top dose activity, negative = inhibition, most hits filed as inhibitors; Q96KQ7; hit rate 8.8% among 350,000; G9a H3K9 monomethylation, AlphaScreen, 2 h; further: potency means the concentration at half of the fitted maximal effect; on the % scale 0 is the no-effect control and ±100 the full control effect; nearly all actives have a fitted effect of over 75% in size
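Readings reflect AlphaScreen signal from monomethyl-H3K9 antibody detection. HMT at 20 nM; substrate b-H3K9 500 nM; cofactor SAM 20 uM; 2 h RT reaction; compounds tested as titrations in qHTS with 15 min preincubation.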
JMJD2A Tudor inh – JMJD2A Tudor domain (human) inhibition; AlphaScreen JMJD2A-Tudor / H3K4me3 peptide binding; hit rate 4.4% among 390,000; O75164; Potency, µM (top dose mostly 114 µM), for inactives: at the top dose activity change, negative = inhibition, usual class: inhibitors; AID 504339; further: potency means the concentration at half of the fitted maximal effect; on the % scale 0 is the no-effect control and ±100 the full control effect; nearly all actives have a fitted effect of over 50% in size
PI5P4Ka inh – blocks human PI5P4K alpha kinase activity; P48426; PI5P4Kalpha enzyme, ADP-Glo luminescence, 60 min; stronger effect = lower value; max response, %; hit rate 1.2% among 330,000; AID 652105; active means max response of -50% or lower; inconclusive means between -30% and -50%; inactive means -30% or higher; further: value at the top dose of about 77 µM; on the % scale 0 is the no-effect control and ±100 the full control effect
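Single end-point luminescence (ADP-Glo) quantified ADP from PI5P4Kalpha turnover; ATP 5 microM final, 1 h at RT, 0.1% CHAPS and 0.28 mM EGTA in HEPES pH 7.4.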
BAZ2B block – blocks human BAZ2B; hit rate 4.4% among 360,000; Q9UIF8; Potency, µM (series often up to 114 µM), for the others: top-dose activity change, negative = inhibition, hits mostly inhibitors; AlphaScreen BAZ2B-H3K14Ac peptide displacement; AID 504333; further: potency means the concentration at half of the fitted maximal effect; on the % scale 0 is the no-effect control and ±100 the full control effect; nearly all actives have a fitted effect of over 60% in size
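Protein-peptide AlphaScreen: BAZ2B 50 nM, b-H3K14Ac 50 nM, 1x PBS pH 7.4 + 0.01% Tween-20. Preincubation 30 min RT; cpd 30 min RT (top 110 uM); beads 20 min RT, light-protected.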
* hit, by the source's call; [ ] = another dose, or the depositor's remark. Unless noted, the call rests on the fitted dose curve; in most records, active means well fitted inhibition curve with a large enough effect; inconclusive means small, poorly fitted or top-dose-only effect; inactive means no such curve, though single readings can be large or run the other way.

O=C(NCCn1c(C(F)(F)F)nc2ccccc21)[C@H]1CCCN1c1nc(CN2CCCCC2)cs1 was read as HP1b binding inh 34%, L3MBTL1 block -4%, G9a block -27%, JMJD2A Tudor inh -12%, PI5P4Ka inh 0 and BAZ2B block 1%.
`O=C1OC(c2ccccc2)=CC1=Cc1ccccc1O` gave PI5P4Ka inh -14.
Screening CCCN=C1N/C(=C\c2ccco2)C(=O)N1c1ccccc1 returned HP1b binding inh 23%, G9a block inconclusive, JMJD2A Tudor inh -19%, PI5P4Ka inh 0 and BAZ2B block -8%.
`Cn1cccc1CC(=O)NNC(=O)Nc1ccccc1F` gave HP1b binding inh 31%, L3MBTL1 block -3%, G9a block -3%[12.7 µM], JMJD2A Tudor inh -13%, PI5P4Ka inh 1 and BAZ2B block -7%.
CCn1c(SCc2nc3ccccc3s2)nnc1-c1ccccc1 was read as HP1b binding inh 38%, G9a block inconclusive, JMJD2A Tudor inh -10%, PI5P4Ka inh 6 and BAZ2B block -5%.
Cc1ccc(NC(=O)CCC(=O)NNC(=S)Nc2ccccc2)c(C)c1 was read as HP1b binding inh 47%, L3MBTL1 block -4%, JMJD2A Tudor inh -4%, PI5P4Ka inh 1 and BAZ2B block -36%.
For CCC(=O)N1c2ccccc2CC1C(=O)NCCCN1CCN(c2cccc(Cl)c2)CC1 (stereo not given) the results were HP1b binding inh 34%, G9a block 9%[12.7 µM], JMJD2A Tudor inh -14% and BAZ2B block -21%.
O=C(Cn1nc(-c2ccccc2)nc(Cc2ccccc2)c1=O)Nc1ccc(Cl)cc1 was read as HP1b binding inh 22%, G9a block 9%[59 µM], JMJD2A Tudor inh -20% and BAZ2B block -3%.
Screening O=C(O)Cn1cc(/C=N/Nc2ccc([N+](=O)[O-])cn2)c2ccccc21 returned HP1b binding inh inconclusive, G9a block 45µM*, JMJD2A Tudor inh inconclusive, PI5P4Ka inh -11 and BAZ2B block inconclusive.
`CN1CCCN(S(=O)(=O)c2cccc(C#N)c2)CC1` gave HP1b binding inh 48%, G9a block 56µM*, JMJD2A Tudor inh -8%, PI5P4Ka inh 7 and BAZ2B block -19%.
`CCC(=O)N1CCc2cc(S(=O)(=O)N(C)c3cccc(C)c3)ccc21` gave HP1b binding inh 43%, G9a block 2%[59 µM], JMJD2A Tudor inh -15% and BAZ2B block 0%.
Screening COc1ccc(S(=O)(=O)Nc2ccc(-n3cnnn3)cc2)cc1Br returned HP1b binding inh 26%, L3MBTL1 block 11%, G9a block 56µM*, JMJD2A Tudor inh -6%, PI5P4Ka inh -9 and BAZ2B block -6%.
`CCc1ccc(Nc2nnc(SCc3cc(=O)n4ccsc4n3)s2)cc1` gave HP1b binding inh 27%, G9a block 2µM*, JMJD2A Tudor inh -17%, PI5P4Ka inh inconclusive and BAZ2B block -4%.
For Cn1c(=O)[nH]c(=O)c2c1nc(N1CCN(c3cccc(Cl)c3)CC1)n2CCCc1ccccc1 the results were L3MBTL1 block -1%, G9a block 18µM* and BAZ2B block 11%.
CCOc1ccc2nc(NC(=O)c3nc(SCc4ccc(C)cc4)ncc3Cl)sc2c1 was read as HP1b binding inh 42%, G9a block 3%[59 µM], JMJD2A Tudor inh -7% and BAZ2B block -5%.
`C#CCOCCOCCOCCNc1nc(N2CCN(C(=O)[C@H]([C@@H](C)CC)n3cc(CCCN=C(N)N)nn3)CC2)nc(N2CCN(C(=O)[C@H]([C@@H](C)CC)n3cc(CCCN=C(N)N)nn3)CC2)n1` gave L3MBTL1 block -2%, G9a block 20µM* and BAZ2B block inconclusive.
For COc1cccc(Nc2c3c(nc4nncn24)CCC3)c1 the results were HP1b binding inh 51%, G9a block inconclusive, JMJD2A Tudor inh -5% and BAZ2B block -8%.
